Source: PubChem BioAssay (NCATS)
Results filed as inconclusive are left out. Some of the results follow. Active and inactive are the calls of the source. Unless noted, calls follow the shape of the dose curve; as a rule, active = well fitted curve in the direction sought with a large enough effect; inconclusive = small, poorly fitted or top-dose-only effect, or another doubt; inactive = no such curve, though single readings can be large; an effect the other way counts as inactive or inconclusive.

How the values were obtained:
[1] = qHTS profiling for inhibitors of Plasmodium falciparum (3D7) proliferation (AID 743322; call rule not given here;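 also: infected erythrocytes exposed to compound for 72 h before lysis; 100% = DMSO vehicle wells and 0% = 0.29 µM artemisinin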); settings: P. falciparum 3D7 proliferation; at 28.7 µM (top of the series)
How it was run: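 Parasite DNA was quantified by SYBR Green I fluorescence (ex 485, em 535 nm) after overnight lysis in saponin/Triton buffer at room temperature. Cultures at 0.3% parasitemia and 2.5% hematocrit were first exposed to compound for 72 h at 37 C; signals were normalised to artemisinin (0.29 uM) and vehicle wells.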

[2] = qHTS profiling for inhibitors of Plasmodium falciparum (DD2) proliferation (AID 743323; call rule not given here); settings: lower = more inhibition; at 28.7 µM (top of the series)
How it was run: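 1536-well qHTS; infected RBCs 0.3% parasitemia/2.5% Hct final; cpd 72 h 37 C 5% CO2; lysis buffer + SYBR Green I, o/n RT dark; FI 485/535; norm. to 0.29 uM artemisinin and DMSO, plate-stack corrected.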

[3] = qHTS profiling for inhibitors of Plasmodium falciparum (HB3) proliferation (AID 743324); settings: Plasmodium falciparum HB3 blood-stage proliferation; at 28.7 µM (top of the series);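 also: 100% = DMSO vehicle wells and 0% = artemisinin-treated control wells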
How it was run: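 SYBR Green fluorescence (485 ex/535 em) of lysed cultures, incubated overnight at room temperature in the dark, quantifies parasite DNA. Infected erythrocytes at 0.3% parasitemia and 2.5% hematocrit were exposed 72 h; values normalized to DMSO and 0.29 uM artemisinin controls.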

[4] = qHTS for Inhibitors of WRN Helicase: Thiazole Orange DNA Binding Counterscreen (AID 720499); settings: thiazole orange DNA binding displacement, fluorescence; series mostly up to 57.1 µM;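 also: drop in dye fluorescence marks compound binding to DNA; % is scaled to controls: 0 for no effect and ±100 for the full control effect; nearly all actives have a fitted effect of over 60% in size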
How it was run: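 Counterscreen to remove nonspecific DNA binders from WRN helicase hits. Compounds were incubated 15 min at room temperature with 50 nM DNA and 100 nM ThO, then fluorescence was recorded (480 nm excitation, 530 nm emission).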

[5] = biological target: RecQ-like DNA helicase BLM (Homo sapiens) (UniProt P54132); experiment: qHTS for Inhibitors of WRN Helicase: BLM Helicase Counterscreen for WRN Inhibitors (AID 720503); settings: Recombinant BLM helicase DNA unwinding, red fluorescence; series mostly up to 57.1 µM; also: nearly all actives have a fitted effect of over 60% in size; also: potency is read from the fitted curve at half-maximal effect
RecQ-like DNA helicase BLM (Homo sapiens), sequence (P54132 whole entry, looked up): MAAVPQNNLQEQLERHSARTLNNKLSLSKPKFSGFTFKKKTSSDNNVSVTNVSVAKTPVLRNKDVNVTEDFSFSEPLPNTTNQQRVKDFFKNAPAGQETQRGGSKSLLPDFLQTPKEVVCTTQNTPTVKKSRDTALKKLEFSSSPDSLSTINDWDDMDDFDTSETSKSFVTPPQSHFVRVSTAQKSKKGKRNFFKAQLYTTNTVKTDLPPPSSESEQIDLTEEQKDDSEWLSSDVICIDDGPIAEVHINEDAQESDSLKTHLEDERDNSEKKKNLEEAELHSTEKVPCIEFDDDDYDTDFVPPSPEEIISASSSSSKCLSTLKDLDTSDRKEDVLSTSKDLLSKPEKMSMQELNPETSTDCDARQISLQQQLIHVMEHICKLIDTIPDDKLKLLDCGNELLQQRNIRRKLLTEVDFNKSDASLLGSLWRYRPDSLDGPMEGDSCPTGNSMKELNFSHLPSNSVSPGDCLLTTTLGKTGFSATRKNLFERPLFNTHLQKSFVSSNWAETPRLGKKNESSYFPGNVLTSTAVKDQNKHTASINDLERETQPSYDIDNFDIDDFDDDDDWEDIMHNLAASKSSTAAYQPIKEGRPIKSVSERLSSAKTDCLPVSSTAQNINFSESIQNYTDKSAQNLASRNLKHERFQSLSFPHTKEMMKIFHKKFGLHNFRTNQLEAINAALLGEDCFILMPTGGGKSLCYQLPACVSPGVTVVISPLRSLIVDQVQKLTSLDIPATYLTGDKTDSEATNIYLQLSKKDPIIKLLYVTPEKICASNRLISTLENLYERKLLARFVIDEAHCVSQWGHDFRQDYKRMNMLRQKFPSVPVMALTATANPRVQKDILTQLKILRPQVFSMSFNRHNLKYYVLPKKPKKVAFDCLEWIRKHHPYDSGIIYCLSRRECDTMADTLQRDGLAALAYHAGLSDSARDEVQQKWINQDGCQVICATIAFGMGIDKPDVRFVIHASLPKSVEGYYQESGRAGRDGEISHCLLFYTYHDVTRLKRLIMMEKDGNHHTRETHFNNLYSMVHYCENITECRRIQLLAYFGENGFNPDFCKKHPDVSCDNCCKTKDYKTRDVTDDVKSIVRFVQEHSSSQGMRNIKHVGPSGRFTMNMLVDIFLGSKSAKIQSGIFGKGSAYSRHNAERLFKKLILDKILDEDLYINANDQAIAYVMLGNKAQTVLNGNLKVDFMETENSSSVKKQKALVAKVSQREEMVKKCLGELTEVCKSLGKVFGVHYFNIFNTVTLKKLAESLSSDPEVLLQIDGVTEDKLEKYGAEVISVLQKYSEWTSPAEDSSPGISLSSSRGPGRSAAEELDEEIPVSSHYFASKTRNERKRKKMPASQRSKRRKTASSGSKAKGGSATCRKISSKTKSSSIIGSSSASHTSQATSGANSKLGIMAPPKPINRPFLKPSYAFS
How it was run: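 1 nM BLM, Tris pH 8.0/NaCl/MgCl2/DTT/Tween-20; cpd preinc 15 min RT; start w/ 100 nM DNA + 2 mM ATP final; fluorescence (ex 525/em 598) two reads 15 min apart; normalized to enzyme-free and DMSO controls.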

[6] = biological target: DNA polymerase eta (Homo sapiens) (UniProt Q9Y253); experiment: qHTS for Inhibitors of Polymerase Eta: Confirmatory Assay for Cherry-picked Compounds (AID 720502); settings: Pol eta primer extension, TAMRA/BHQ fluorescence, 10 min; also: potency is read from the fitted curve at half-maximal effect
DNA polymerase eta (Homo sapiens), sequence (Q9Y253 whole entry, looked up): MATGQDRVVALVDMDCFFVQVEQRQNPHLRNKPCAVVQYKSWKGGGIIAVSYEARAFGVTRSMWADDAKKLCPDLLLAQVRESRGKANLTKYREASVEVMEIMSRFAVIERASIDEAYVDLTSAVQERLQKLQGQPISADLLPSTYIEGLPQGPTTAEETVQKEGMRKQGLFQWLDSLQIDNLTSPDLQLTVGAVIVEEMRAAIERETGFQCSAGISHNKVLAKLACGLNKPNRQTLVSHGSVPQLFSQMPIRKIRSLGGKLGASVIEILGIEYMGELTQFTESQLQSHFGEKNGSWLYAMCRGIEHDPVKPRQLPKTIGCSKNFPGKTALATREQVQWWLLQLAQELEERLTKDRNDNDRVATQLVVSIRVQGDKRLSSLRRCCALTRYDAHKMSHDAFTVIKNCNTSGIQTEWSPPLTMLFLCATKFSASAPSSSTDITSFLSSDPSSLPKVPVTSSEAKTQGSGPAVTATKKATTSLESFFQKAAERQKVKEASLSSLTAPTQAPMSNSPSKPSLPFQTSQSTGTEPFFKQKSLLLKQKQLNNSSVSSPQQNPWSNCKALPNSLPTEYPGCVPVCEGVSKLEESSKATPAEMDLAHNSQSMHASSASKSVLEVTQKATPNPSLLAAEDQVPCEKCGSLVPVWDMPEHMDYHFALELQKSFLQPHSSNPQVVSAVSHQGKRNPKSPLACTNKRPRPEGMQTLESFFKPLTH
How it was run: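 Plates with 10 nM enzyme and compound stood 15 min at room temperature before substrate addition (50 nM final). Displacement of the TAMRA reporter from the BHQ-2 template was tracked for 10 min.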

[7] = qHTS Assay for Identifying Gametocytocidal Compounds (AID 743244);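 also: % is scaled to controls: 0 for no effect and ±100 for the full control effect; actives lower the fluorescent signal which means gametocytes are killed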; settings: P. falciparum 3D7 stage III-V gametocytes, alamarBlue, 72 h; stronger effect = lower value
How it was run: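 A resazurin-based viability read-out was applied to mature P. falciparum gametocytes: 72 h compound treatment, then 24 h dye incubation, with falling fluorescence signalling gametocytocidal effect.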

**Q.** For CC(C)(C)OC(=O)N[C@@H](Cc1ccc(O[S+](=O)([O-])c2cccc3cccnc23)cc1)C(=O)N1CCN(c2ccccc2)CC1, which remaining parasite growth % (stronger effect = lower value) [1] is on record?
**A.** -0.907%

**Q.** What about the activity, percent of control [2] of the same compound?
**A.** -0.148%

**Q.** And the remaining proliferation (% of control), lower = more inhibition [3]?
**A.** -0.0202%

**Q.** For COc1ccc(Cl)cc1-c1cc(C(=O)Nc2cc(OC)c(OC)c(OC)c2)[nH]n1, which Potency [4] is on record?
**A.** inactive

**Q.** What about the Potency [5] of the same compound?
**A.** 27.1 µM (active)

**Q.** With COC(=O)[C@H](Cc1ccc(O[S+](=O)([O-])c2cccc3cnccc23)cc1)N[S+](=O)([O-])c1ccc2cnccc2c1 as the compound, how does the remaining parasite growth % (stronger effect = lower value) [1] read?
**A.** 13.9%

**Q.** And the activity, percent of control [2]?
**A.** 29.2%

**Q.** What about the remaining proliferation (% of control), lower = more inhibition [3] of the same compound?
**A.** 6.01%

**Q.** For Cc1nnc(SCC(=O)Nc2ccc(S(=O)(=O)Nc3ccc(Cl)nn3)cc2)s1, which Potency [6] is on record?
**A.** 53.6 µM (active)

**Q.** What does the source list for O=c1[nH]c2ccccc2n2c(-c3ccccc3)nnc12?
**A.** Potency [4]: inactive; Potency [5]: inactive

**Q.** Which remaining parasite growth % (stronger effect = lower value) [1] does the source give for CC(C)(C)OC(=O)N[C@@H](Cc1ccc(O[S+](=O)([O-])c2ccccn2)cc1)C(=O)N1CCN(c2ccccc2)CC1 here?
**A.** 5.22%

**Q.** What about the activity, percent of control [2] of the same compound?
**A.** 11.4%

**Q.** What about the remaining proliferation (% of control), lower = more inhibition [3] of the same compound?
**A.** 2.38%

**Q.** With Cc1cc(/C=C2\SC(=O)N(C)C2=O)c(C)n1-c1cccc(C(=O)O)c1 as the compound, how does the Potency [6] read?
**A.** 30.1 µM (active)

**Q.** For CCCCC(F)(F)[C@@]1(O)CC[C@H]2[C@@H](CC(=O)[C@@H]2CCCCCCC(=O)O)O1, which max response [7] is on record?
**A.** 2.98% (inactive)

**Q.** Which max response [7] does the source give for O=C(O)[C@H]1/C(=C/CO)O[C@@H]2CC(=O)N21 here?
**A.** 8.98% (inactive)

**Q.** Which results are given for O=C([C@@H](Cc1ccc(O[S+](=O)([O-])c2ccccn2)cc1)N[S+](=O)([O-])c1cccc2cccnc12)N1CCN(c2ccccc2)CC1?
**A.** remaining parasite growth % (stronger effect = lower value) [1]: -0.32%; activity, percent of control [2]: 1.5%; remaining proliferation (% of control), lower = more inhibition [3]: 0.71%

**Q.** For O=C([C@H](Cc1ccc(O[S+](=O)([O-])c2ccccn2)cc1)N[S+](=O)([O-])c1cccnc1)N1CCN(c2ccccc2)CC1, which remaining parasite growth % (stronger effect = lower value) [1] is on record?
**A.** 17.8%

**Q.** And the activity, percent of control [2]?
**A.** 17.9%

**Q.** And the remaining proliferation (% of control), lower = more inhibition [3]?
**A.** 2.38%

**Q.** With O=C([C@H](Cc1ccc(O[S+](=O)([O-])c2cccc3cnccc23)cc1)N[S+](=O)([O-])c1cccnc1)N1CCN(c2ccccc2)CC1 as the compound, how does the remaining parasite growth % (stronger effect = lower value) [1] read?
**A.** -1.25%

**Q.** And the activity, percent of control [2]?
**A.** 0.979%

**Q.** And the remaining proliferation (% of control), lower = more inhibition [3]?
**A.** -0.812%

**Q.** For C=C1C(=C/C=C2\CCC[C@]3(C)[C@@H]([C@H](C)CCCC(C)C)CC[C@@H]23)C[C@@H](O)C[C@@H]1O, which max response [7] is on record?
**A.** -2.16% (inactive)

**Q.** For O=C(Nc1ccccc1)c1nnsc1S(=O)(=O)c1ccc(Cl)cc1, which Potency [4] is on record?
**A.** inactive

**Q.** And the Potency [5]?
**A.** inactive

**Q.** For CO[C@@]12[C@H](COC(N)=O)C3=C(C(=O)C(C)=C(N)C3=O)N1C[C@H]1N[C@H]12, which remaining parasite growth % (stronger effect = lower value) [1] is on record?
**A.** -0.57%

**Q.** What about the activity, percent of control [2] of the same compound?
**A.** 0.869%

**Q.** What about the remaining proliferation (% of control), lower = more inhibition [3] of the same compound?
**A.** -0.956%

**Q.** For O=C([C@H](Cc1ccc(O[S+](=O)([O-])c2cccc3cccnc23)cc1)N[S+](=O)([O-])c1ccccn1)N1CCN(c2ccccc2)CC1, which remaining parasite growth % (stronger effect = lower value) [1] is on record?
**A.** -1.21%

**Q.** And the activity, percent of control [2]?
**A.** 2.43%

**Q.** And the remaining proliferation (% of control), lower = more inhibition [3]?
**A.** -0.011%

**Q.** Which results are given for O=C([C@H](Cc1ccc(O[S+](=O)([O-])c2cccc3cccnc23)cc1)N[S+](=O)([O-])c1cccc2cnccc12)N1CCN(c2ccccc2)CC1?
**A.** remaining parasite growth % (stronger effect = lower value) [1]: -0.402%; activity, percent of control [2]: 1.4%; remaining proliferation (% of control), lower = more inhibition [3]: 0.212%

**Q.** For O=C([C@H](Cc1ccc(O[S+](=O)([O-])c2cccnc2)cc1)N[S+](=O)([O-])c1cccnc1)N1CCN(c2ccccc2)CC1, which remaining parasite growth % (stronger effect = lower value) [1] is on record?
**A.** 15.8%

**Q.** And the activity, percent of control [2]?
**A.** 16.7%

**Q.** And the remaining proliferation (% of control), lower = more inhibition [3]?
**A.** 3.22%

**Q.** With CC(O)[C@@H]1NC(=O)[C@H](CCCCN)NC(=O)[C@@H](Cc2c[nH]c3ccccc23)NC(=O)[C@H](Cc2ccccc2)NC(=O)[C@@H](NC(=O)[C@H](N)Cc2ccccc2)CSSC[C@@H](C(=O)N[C@H](CO)[C@@H](C)O)NC1=O (stereo not given in full) as the compound, how does the max response [7] read?
**A.** -8.72% (inactive)

**Q.** Which results are given for N#C/C(=C\C1=C(N2CCOCC2)C(=C\c2ccccc2)/CC1)C(=O)Nc1ccccc1F?
**A.** Potency [4]: inactive; Potency [5]: 21.5 µM (active)

**Q.** Which results are given for CCOc1ccccc1C(=O)NCc1ccco1?
**A.** Potency [4]: inactive; Potency [5]: 19.2 µM (active)

**Q.** With O=C([C@@H](Cc1ccc(O[S+](=O)([O-])c2cccc3cccnc23)cc1)N[S+](=O)([O-])c1cccc2cccnc12)N1CCN(c2ccccc2)CC1 as the compound, how does the remaining parasite growth % (stronger effect = lower value) [1] read?
**A.** 0.884%

**Q.** What about the activity, percent of control [2] of the same compound?
**A.** 3.45%

**Q.** What about the remaining proliferation (% of control), lower = more inhibition [3] of the same compound?
**A.** 1.75%

**Q.** For O=C1C(=O)c2ccccc2C(O)=C1C1CCCCC1, which remaining parasite growth % (stronger effect = lower value) [1] is on record?
**A.** 3.7%

**Q.** And the activity, percent of control [2]?
**A.** 4.15%

**Q.** What about the remaining proliferation (% of control), lower = more inhibition [3] of the same compound?
**A.** 3.28%

**Q.** Which max response [7] does the source give for CCCCCCCCCCCCCCCC(=O)O[C@@H]1[C@@H](O)[C@@H](O)[C@@H]([C@H](NC(=O)[C@@H]2C[C@@H](CCC)CN2C)[C@H](C)Cl)O[C@@H]1SC here?
**A.** -16.5% (inactive)

**Q.** With N[C@@H](Cc1ccc(OS(=O)(=O)c2ccccn2)cc1)C(=O)N1CCN(c2ccccc2)CC1 as the compound, how does the remaining parasite growth % (stronger effect = lower value) [1] read?
**A.** 98.8%

**Q.** And the activity, percent of control [2]?
**A.** 43.6%

**Q.** What about the remaining proliferation (% of control), lower = more inhibition [3] of the same compound?
**A.** 67%

**Q.** With O=C([C@H](Cc1ccc(O[S+](=O)([O-])c2ccccn2)cc1)N[S+](=O)([O-])c1cccc2cnccc12)N1CCN(c2ccccc2)CC1 as the compound, how does the remaining parasite growth % (stronger effect = lower value) [1] read?
**A.** -0.962%

**Q.** And the activity, percent of control [2]?
**A.** 2.47%

**Q.** What about the remaining proliferation (% of control), lower = more inhibition [3] of the same compound?
**A.** 0.0492%

**Q.** Which max response [7] does the source give for CN(C)c1cc(NC(=O)CNC(C)(C)C)c(O)c2c1C[C@H]1C[C@H]3[C@H](N(C)C)C(=O)C(C(N)=O)=C(O)[C@@]3(O)C(=O)C1=C2O here?
**A.** 7.63% (inactive)
